Values joined by “and” are separate entries in the source; they are usually repeats but may differ in a detail not shown here. Equal values may be shown once. Inconclusive results are not listed. Active and inactive are the calls of the source. The call rests on the fitted dose curve; in most records, active means well fitted curve in the direction sought with a large enough effect; inconclusive means small, poorly fitted or top-dose-only effect, or another doubt; inactive means no such curve, though single readings can be large or run the other way.
These compounds were tested against Lysosomal acid glucosylceramidase (Homo sapiens) (UniProt P04062) (assay: qHTS Assay for Inhibitors and Activators of N370S glucocerebrosidase as a Potential Chaperone Treatment of Gaucher Disease: Primary Screen Confirmation). Details: N370S glucocerebrosidase enzyme activity, fluorogenic substrate; series mostly up to 54 µM.
Lysosomal acid glucosylceramidase (Homo sapiens), sequence (P04062 whole entry N409S): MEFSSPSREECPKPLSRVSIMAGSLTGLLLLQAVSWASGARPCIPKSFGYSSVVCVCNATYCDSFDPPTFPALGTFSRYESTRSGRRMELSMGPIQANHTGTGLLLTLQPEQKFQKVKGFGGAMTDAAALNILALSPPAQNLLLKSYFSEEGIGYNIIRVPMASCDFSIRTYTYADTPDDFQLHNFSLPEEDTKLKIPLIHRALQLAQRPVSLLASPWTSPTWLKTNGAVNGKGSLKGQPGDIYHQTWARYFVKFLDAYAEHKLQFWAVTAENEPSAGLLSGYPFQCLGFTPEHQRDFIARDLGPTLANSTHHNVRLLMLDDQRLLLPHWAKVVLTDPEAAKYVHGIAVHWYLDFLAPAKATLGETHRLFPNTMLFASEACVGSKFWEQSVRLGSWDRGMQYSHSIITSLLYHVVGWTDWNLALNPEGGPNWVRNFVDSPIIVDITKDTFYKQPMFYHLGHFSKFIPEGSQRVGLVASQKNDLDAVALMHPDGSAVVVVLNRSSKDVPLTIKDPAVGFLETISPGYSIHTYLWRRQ
Source text: NIH Chemical Genomics Center [NCGC]
NIH Molecular Libraries Probe Production Centers Network [MLPCN]
Assay Submitter (PI): Wei Zheng
Glucocerebrosidase (GC) catalyzes the hydrolysis of beta-glucocerebroside to glucose and ceramide in lysosomes. Mutations in the glucocerebrosidase gene result in Gaucher disease, an autosomal recessive lysosomal storage disorder. Many of the mutations encountered in patients with Gaucher disease are missense alterations that may cause misfolding, decreased stability and/or mistrafficking of this lysosomal protein. […] These inhibitors include iminosugar analogs and three non-iminosugar inhibitors identified from a previous HTS of 62,000 compounds with the wild type recombinant enzyme. However, the enhancement of enzyme activity by the chaperone action of an enzyme inhibitor must be balanced against the direct inhibition of the enzyme. An enzyme activator could also function as a chaperone by binding to the enzyme and helping to correct its misfolding and mistrafficking. While activators for GC have not yet been identified, they may have better therapeutic potential than inhibitors. Therefore the discovery and development of chemical activators may provide a new strategy for the chaperone therapy.
We have optimized a new assay using N370S mutant GC derived from the spleen of a Gaucher patient. […] In addition, the MLPCN compound library has expanded, which increases the chance of finding new and better probes.
NCGC Assay Protocol Summary:
This is a fluorogenic enzyme assay with 4-methylumbelliferyl-beta-D-glucopyranoside as the substrate and N370S glucocerebrosidase from human spleen homogenate as the enzyme preparation. Upon the hydrolysis of this fluorogenic substrate, the resulting product, […] which can be detected by a standard fluorescence plate reader. Data were normalized to the controls for basal activity (without enzyme) and 100% activity (with enzyme). The AC50 values were determined from concentration-response data modeled with the standard Hill equation.
Assay buffer: 50 mM citric acid (titrated with potassium phosphate to pH 5.0), 100 mM potassium chloride, 10 mM sodium chloride, 1 mM magnesium chloride, 0.01% Tween-20.
1536-well assay protocol:
(1) Add 2 ul/well of spleen homogenate (27 ug final)
(2) Add 23 nL compounds in DMSO solution. The final titration was 0.5 nM to 58 uM.
(3) Add 2 ul of substrate (1 mM final)
(4) Incubate at 37C for 40 min.
(5) Add 2 ul stop solution (1M NaOH and 1M Glycine mixture, pH 10)
(6) Detect the assay plate in a ViewLux plate reader (PerkinElmer) with Ex=365 nm and Em=440nm.
Keywords: Glucocerebrosidase, beta-glucosidase, Gaucher Disease, pharmacological chaperone, chaperone therapy, high throughput screening, glucocerebrosidase inhibitor, MLSMR, MLSCN, NIH Roadmap, qHTS and NCGC
With CC(C)OCCCNc1nc(-c2ccccc2)nc2ccccc12 the Potency was 4.01 µM (active). With Cc1csc(NC(=O)CN2C(=O)c3ccccc3S2(=O)=O)n1 the Potency was “inactive”. In the case of Cc1cc(C)nc(NC(=O)Cc2ccc(Cl)cc2)c1, the Potency is reported as “inactive”. With CC(Nc1nc(-c2ccccc2F)nc2ccccc12)c1ccccc1 (stereo not given) the Potency was 3.66 µM (active). For Clc1ccc(CN(CCCNc2ncnc(NCCCc3cnc[nH]3)n2)c2ccc(Br)cn2)cc1Cl, the Potency was 5.66 µM (active). For Cc1ccc(S(=O)(=O)C2CCN(c3nc(-c4cccs4)nc4ccccc34)CC2)cc1, the Potency was 8.19 µM (active). For O=C(c1ccc2c(c1)OCCO2)N1CCN(c2nc(-c3cccs3)nc3ccccc23)CC1, the Potency was 3.66 µM (active). In the case of O=S(=O)(/C=C/c1ccccc1)N1CCN(c2nc(-c3ccccc3)nc3ccccc23)CC1, the Potency is reported as 11.6 µM (active). For C#CCOCCOCCOCCNc1nc(N2CCN(C(=O)CCCCCCCCCCNC(=O)[C@H](CO)n3cc(CCCSC)nn3)CC2)nc(N2CCN(C(=O)CCCCCCCCCCNC(=O)[C@H](CCCN=C(N)N)n3cc(C[C@@H](C)CC)nn3)CC2)n1, the Potency was 6.51 µM (active). O=S(=O)(c1ccc(F)cc1)N1CCN(c2nc(-c3cccc(Br)c3)nc3ccccc23)CC1 was tested, and the Potency was “inactive”. For S=C(NCCCCN(Cc1ccc(Cl)cc1)c1ccc(Br)cn1)NCCCc1cnc[nH]1, the Potency was 0.635 µM (active). In the case of N#C/C(=C\c1c(Oc2ccccc2Cl)nc2ccccn2c1=O)C(=O)NC1CCS(=O)(=O)C1 (stereo not given), the Potency is reported as “inactive”. O=C(NCCCc1cnc[nH]1)NCCCN(Cc1ccc(Cl)cc1)c1ccc(Br)cn1 was tested, and the Potency was 1.01 µM (active). In the case of O=S(=O)(c1ccccc1C(F)(F)F)N1CCN(c2nc(-c3ccccc3)nc3ccccc23)CC1, the Potency is reported as 2.91 µM (active). In the case of COc1ccc(S(=O)(=O)N2CCN(c3nc(-c4ccccc4)nc4ccccc34)CC2)cc1, the Potency is reported as 3.66 µM (active). With Cc1cc(NC(=O)CCS(=O)(=O)c2ccc3c(c2)NC(=O)C(C)S3)ccc1Br (stereo not given) the Potency was 6.51 µM (active). For Cc1ccccc1S(=O)(=O)N1CCN(c2nc(-c3cccs3)nc3ccccc23)CC1, the Potency was 2.53 µM (active). NCCCN(Cc1ccc(Cl)c(Cl)c1)c1ccc(Br)cn1 was tested, and the Potency was 18.3 µM (active). In the case of O=[N+]([O-])c1ccc(S(=O)(=O)N2CCN(c3nc(-c4cccs4)nc4ccccc34)CC2)cc1, the Potency is reported as 3.2 µM (active). With c1ccc(CNc2nc(-c3cccs3)nc3ccccc23)cc1 the Potency was 7.13 µM (active) and 5.66 µM (active). S=C(NCCCc1cnc[nH]1)NCCCN(Cc1ccc(Cl)cc1)c1ccc(Br)cc1 was tested, and the Potency was 1.13 µM (active). In the case of S=C(NCCCc1cnc[nH]1)NCCCN(Cc1ccc(Cl)cc1)c1ccc(-c2ccccc2)cn1, the Potency is reported as 1.27 µM (active). In the case of CCCCN(Cc1ccc(Cl)c(Cl)c1)c1ccc(Br)cn1, the Potency is reported as “inactive”. For NCCCNc1ccc(Br)cn1, the Potency was “inactive”. In the case of Cc1cc(C)cc(N(CC(=O)NC2CCC(C)CC2)S(=O)(=O)c2c(C)[nH]c(=O)[nH]c2=O)c1 (stereo not given), the Potency is reported as 2.51 µM (active). With CCOc1ccc(S(=O)(=O)N2CCN(c3nc(-c4ccccc4)nc4ccccc34)CC2)cc1 the Potency was 4.11 µM (active). In the case of CC(C)C(C)NC(=O)CSc1nc2scc(-c3ccco3)c2c(=O)n1-c1ccccc1 (stereo not given), the Potency is reported as “inactive”. For O=S(=O)(c1ccc(F)cc1)N1CCN(c2nc(-c3cccs3)nc3ccccc23)CC1, the Potency was 1.27 µM (active) and 713 nM (active). In the case of S=C(NCCCc1cnc[nH]1)NCCCN(CCc1ccccc1)c1ccc(Br)cn1, the Potency is reported as 2.25 µM (active). CN(CCCc1cnc[nH]1)C(=S)NCCCN(Cc1ccc(Cl)cc1)c1ccc(Br)cn1 was tested, and the Potency was 11.4 µM (active). With Cc1cc(C)cc(N(CC(=O)NC2CCCCCC2)S(=O)(=O)c2c(C)[nH]c(=O)[nH]c2=O)c1 the Potency was 1.12 µM (active). With Cc1cc(C)cc(N(CC(=O)Nc2ccc(C(F)(F)F)cc2)S(=O)(=O)c2c(C)[nH]c(=O)[nH]c2=O)c1 the Potency was 2.59 µM (active). In the case of O=S(=O)(c1ccsc1)N1CCN(c2nc(-c3cccs3)nc3ccccc23)CC1, the Potency is reported as 1.03 µM (active). With O=S(=O)(c1ccc(Br)cc1)N1CCN(c2nc(-c3cccs3)nc3ccccc23)CC1 the Potency was 1.3 µM (active). In the case of COc1ccc(N(CC(=O)NC2CCCCC2)S(=O)(=O)c2c(C)[nH]c(=O)[nH]c2=O)cc1, the Potency is reported as 11.2 µM (active). In the case of COc1ccc(CN(CCCN)c2ccc(Br)cn2)cc1, the Potency is reported as “inactive”. For O=S(=O)(c1cccc(F)c1)N1CCN(c2nc(-c3cccs3)nc3ccccc23)CC1, the Potency was 1.01 µM (active). For O=S(=O)(c1cccc2ccccc12)N1CCN(c2nc(-c3cccs3)nc3ccccc23)CC1, the Potency was 0.819 µM (active). For O=S(=O)(c1ccc2ncccc2c1)N1CCN(c2nc(-c3cccs3)nc3ccccc23)CC1, the Potency was 0.8 µM (active). For N#Cc1ccccc1S(=O)(=O)N1CCN(c2nc(-c3cccs3)nc3ccccc23)CC1, the Potency was 2.25 µM (active) and 1.13 µM (active).
Potency means the concentration at half of the fitted maximal effect.
